Test results as given in PubChem BioAssay (NCATS).
Results filed as inconclusive are left out. Activity calls are given as the source filed them. Calls come from the whole dose curve; as a rule, active = well fitted curve in the direction sought with a large enough effect; inconclusive = small, poorly fitted or top-dose-only effect, or another doubt; inactive = no such curve, though single readings can be large; an effect the other way counts as inactive or inconclusive.

Assays:
[1] = biological target: Cellular tumor antigen p53 (Homo sapiens) (UniProt P04637); test: Primary qHTS for small molecule compounds that upregulate eGFP-tagged delta133p53alpha (in N-terminal) cells. (AID 2060322); conditions: NCI-H358 eGFP-delta133p53alpha fluorescence, 24 h; activation: hits give high values;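 note: cells pre-induced with doxycycline then dosed without doxycycline; 0% = DMSO vehicle and 100% = reference activator; nearly all actives have a fitted effect of over 75% in size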
Cellular tumor antigen p53 (Homo sapiens), sequence (P04637 whole entry, looked up): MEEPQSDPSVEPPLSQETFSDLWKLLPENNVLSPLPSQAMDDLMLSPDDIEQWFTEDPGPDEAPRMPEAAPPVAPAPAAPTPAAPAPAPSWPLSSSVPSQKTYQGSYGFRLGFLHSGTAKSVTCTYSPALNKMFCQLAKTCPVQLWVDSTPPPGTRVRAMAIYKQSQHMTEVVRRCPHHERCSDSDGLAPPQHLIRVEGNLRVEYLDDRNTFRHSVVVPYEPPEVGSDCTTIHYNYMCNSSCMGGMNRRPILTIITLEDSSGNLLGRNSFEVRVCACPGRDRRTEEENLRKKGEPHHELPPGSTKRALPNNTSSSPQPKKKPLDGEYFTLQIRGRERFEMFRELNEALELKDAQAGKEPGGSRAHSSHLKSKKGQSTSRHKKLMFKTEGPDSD
Procedure, shortened: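 NCI-H358 cells pre-induced 24 h with 10 ng/ml doxycycline for eGFP-delta133p53alpha, plated dox-free and exposed 24 h at 37C to titrated compounds. Fixed, Hoechst-stained; gated GFP peak intensity by laser scanning cytometry, normalized to DMSO (0%) and 57.5 uM 5-azacytidine (100%).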

[2] = biological target: Aldehyde dehydrogenase, mitochondrial (Homo sapiens) (UniProt P05091); test: qHTS for Inhibitors of the Aldehyde Dehydrogenase Family (ALDH2) Primary screen (AID 2061308); conditions: ALDH2 enzyme inhibition qHTS, 1536-well; series mostly up to 56 µM;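 note: plate controls were vehicle for no effect and reference inhibitor for full effect; nearly all actives have a fitted effect of over 55% in size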
[3] = biological target: Retinaldehyde dehydrogenase 3 (Homo sapiens) (UniProt P47895); test: qHTS for Inhibitors of the Aldehyde Dehydrogenase Family (ALDH1A3) Validation screen (AID 2061312); conditions: ALDH1A3 enzyme inhibition qHTS validation, fluorescence; series mostly up to 84.7 µM; note: % is set by controls: 0 for no effect and ±100 for the full control effect; nearly all actives have a fitted effect of over 45% in size
[4] = biological target: Retinaldehyde dehydrogenase 3 (Homo sapiens) (UniProt P47895); test: qHTS for Inhibitors of the Aldehyde Dehydrogenase Family (ALDH1A3) Primary screen (AID 2061315); conditions: ALDH inhibition qHTS; series mostly up to 56 µM;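 note: plate controls were DMSO vehicle for no effect and reference inhibitor for full effect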

CC[C@@H](c1ccc(F)c(F)c1)n1c(C(=O)OC)c(-c2ccno2)[nH]c1=S
inactive: activation [1] -6.68% | Potency [2] | Potency [3] | Potency [4]

C[C@@H]1C(=O)O[C@H]2CC34[C@H]5C[C@@H](C(C)(C)C)C36[C@@H](OC(=O)[C@@H]6O)OC4(C(=O)O5)[C@]21O (stereo partly specified)
inactive: activation [1] -10% | Potency [2] | Potency [3] | Potency [4]

O=C(O)Cc1ccc2oc(-c3ccc(NC(=O)/C=C/c4ccc(Br)cc4)c(F)c3)nc2c1
inactive: activation [1] 25.8% | Potency [2] | Potency [3] | Potency [4]

CCCCc1c(-c2ccc(OC)cc2)[nH]c2nccnc12
inactive: activation [1] 5.25% | Potency [2] | Potency [3] | Potency [4]
